Test results reported in the supplement of paper PMC10849652.
The full data set covers some 7,900 targets. This sample favours those with a hit. About 0.6% of all pairs of compound and target were hits. Unmarked numbers belong to inactive results.

Legend:
Assay in all cases: log2 fold change, soluble protein after heating vs DMSO (PISA); higher = thermal stabilisation; K562 cells, 10 uM, 30 min; active = over 0.2 and 3.5 SD of the protein, either way, in both replicates (recomputed)
[1] = compound: C#Cc1cccc(Nc2ncnc3cc(OCCOC)c(OCCOC)cc23)c1 [erlotinib]
In short: (§1)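 K562 cells at 2×10^6 cells/mL were exposed to 10 μM compound for 30 min, then aliquots were heated for 3 min across 48°C-58°C, pooled, and extracted in PBS containing 0.5% NP-40 at 4°C. The supernatant after 21,000xg for 90 min was taken as soluble protein and measured by TMTpro 16plex LC-MS/MS with channel sums equalised. Thermal stability is reported relative to control samples, with values from duplicates. Fold changes are given on a log2 scale.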

[2] = compound: C/C(=N\NC(=O)C1=CC(=CC=C1)S(=O)(=O)N2CCOCC2)/C3=C(C=CC(=C3)Cl)O
In short: as §1

[3] = compound: C1=CC(=C(C=C1Cl)C2=NC3=NC=CN=C3C(=N2)NC4=CC=NC=C4)F
In short: as §1

[4] = compound: C1=CC(=CC=C1C2=NC3=C(N2)C=C(C=C3)C(=O)N)OC4=CC=C(C=C4)Cl
In short: as §1

[5] = compound: C1=CC2=C(C=CC(=C2)/C=C\3/C(=O)NC(=NCC4=CC=CS4)S3)N=C1
In short: as §1

[6] = compound: C1=CC2=NC=CN=C2C=C1/C=C/3\C(=O)NC(=O)S3
In short: as §1

[7] = compound: C1=CC=C(C=C1)C2=NC(=C(N2)C3=CC=NC=C3)C4=CC(=C(C=C4)Cl)O
In short: as §1

[8] = compound: C1=CC=C2C(=C1)C3=NNC4=CC=CC(=C43)C2=O
In short: as §1

[9] = compound: C1CCN(C1)C(=O)NC2=CC=CC(=C2)NC3=NC=C(C(=N3)NCCC4=CN=CN4)Br
In short: as §1

[10] = compound: C1CN(CCC1(CC2=CC=C(C=C2)Cl)N)C3=NC=NC4=C3C=CN4
In short: as §1

Chain of UniProt Q14676 (Q14676 whole entry, looked up): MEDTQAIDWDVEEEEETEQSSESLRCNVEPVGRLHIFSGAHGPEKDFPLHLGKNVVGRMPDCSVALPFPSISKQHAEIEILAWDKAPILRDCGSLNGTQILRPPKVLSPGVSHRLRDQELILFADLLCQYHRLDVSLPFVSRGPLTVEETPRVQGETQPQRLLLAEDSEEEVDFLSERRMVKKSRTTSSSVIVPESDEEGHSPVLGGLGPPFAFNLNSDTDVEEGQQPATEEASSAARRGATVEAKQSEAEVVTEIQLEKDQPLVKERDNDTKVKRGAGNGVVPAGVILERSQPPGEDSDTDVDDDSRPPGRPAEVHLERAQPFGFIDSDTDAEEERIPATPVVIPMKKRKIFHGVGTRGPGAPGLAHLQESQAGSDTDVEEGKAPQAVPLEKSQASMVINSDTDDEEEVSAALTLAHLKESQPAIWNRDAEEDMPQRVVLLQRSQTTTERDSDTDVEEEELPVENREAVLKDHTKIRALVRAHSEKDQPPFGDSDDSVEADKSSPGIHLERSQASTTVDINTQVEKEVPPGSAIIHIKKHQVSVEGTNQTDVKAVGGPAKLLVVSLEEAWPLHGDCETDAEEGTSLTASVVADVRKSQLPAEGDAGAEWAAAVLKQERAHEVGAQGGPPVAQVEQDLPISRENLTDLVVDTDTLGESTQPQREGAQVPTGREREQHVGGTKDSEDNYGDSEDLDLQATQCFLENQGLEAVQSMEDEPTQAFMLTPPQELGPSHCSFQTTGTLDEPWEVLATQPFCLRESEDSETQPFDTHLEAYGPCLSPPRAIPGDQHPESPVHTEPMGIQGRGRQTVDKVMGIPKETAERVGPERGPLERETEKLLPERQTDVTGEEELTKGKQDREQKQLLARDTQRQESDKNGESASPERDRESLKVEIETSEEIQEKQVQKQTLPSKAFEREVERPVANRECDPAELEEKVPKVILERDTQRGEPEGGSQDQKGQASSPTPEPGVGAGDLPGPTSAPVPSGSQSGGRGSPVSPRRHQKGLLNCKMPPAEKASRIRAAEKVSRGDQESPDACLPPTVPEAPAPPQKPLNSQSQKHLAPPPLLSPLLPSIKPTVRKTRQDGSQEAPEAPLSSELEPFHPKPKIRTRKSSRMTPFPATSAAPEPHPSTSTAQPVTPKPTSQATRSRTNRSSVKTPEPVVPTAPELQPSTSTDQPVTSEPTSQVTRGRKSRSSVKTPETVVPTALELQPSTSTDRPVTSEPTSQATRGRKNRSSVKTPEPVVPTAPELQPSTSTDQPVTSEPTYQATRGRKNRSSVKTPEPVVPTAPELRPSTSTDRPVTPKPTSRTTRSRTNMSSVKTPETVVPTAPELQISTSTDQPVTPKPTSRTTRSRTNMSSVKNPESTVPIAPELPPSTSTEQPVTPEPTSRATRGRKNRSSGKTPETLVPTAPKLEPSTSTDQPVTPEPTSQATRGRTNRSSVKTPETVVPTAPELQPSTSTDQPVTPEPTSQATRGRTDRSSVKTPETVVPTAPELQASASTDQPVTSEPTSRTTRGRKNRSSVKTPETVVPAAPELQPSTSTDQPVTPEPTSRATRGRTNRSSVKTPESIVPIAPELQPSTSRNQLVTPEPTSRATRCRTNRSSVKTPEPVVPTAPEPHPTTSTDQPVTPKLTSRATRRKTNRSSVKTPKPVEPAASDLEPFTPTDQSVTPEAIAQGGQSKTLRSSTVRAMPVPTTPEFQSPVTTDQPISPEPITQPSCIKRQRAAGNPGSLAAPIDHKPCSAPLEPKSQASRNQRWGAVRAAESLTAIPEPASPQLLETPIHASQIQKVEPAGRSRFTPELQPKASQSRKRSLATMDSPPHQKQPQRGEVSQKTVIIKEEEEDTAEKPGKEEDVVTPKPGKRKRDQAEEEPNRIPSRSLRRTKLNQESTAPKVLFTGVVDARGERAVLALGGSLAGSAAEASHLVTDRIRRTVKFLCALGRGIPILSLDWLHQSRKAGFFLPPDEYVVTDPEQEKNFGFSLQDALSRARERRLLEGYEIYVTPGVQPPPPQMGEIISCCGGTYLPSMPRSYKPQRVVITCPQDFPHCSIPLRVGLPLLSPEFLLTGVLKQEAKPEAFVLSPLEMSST
Chain of UniProt Q8WWC4 (Q8WWC4 whole entry, looked up): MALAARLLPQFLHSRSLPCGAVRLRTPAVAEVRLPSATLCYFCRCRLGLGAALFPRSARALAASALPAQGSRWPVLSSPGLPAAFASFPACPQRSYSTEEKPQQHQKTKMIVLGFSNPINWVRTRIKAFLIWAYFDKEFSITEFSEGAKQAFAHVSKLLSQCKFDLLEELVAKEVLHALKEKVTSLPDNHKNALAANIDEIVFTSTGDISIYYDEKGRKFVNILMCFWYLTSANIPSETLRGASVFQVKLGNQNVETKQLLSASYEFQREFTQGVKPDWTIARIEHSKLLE
Chain of UniProt Q07666 (Q07666 whole entry, looked up): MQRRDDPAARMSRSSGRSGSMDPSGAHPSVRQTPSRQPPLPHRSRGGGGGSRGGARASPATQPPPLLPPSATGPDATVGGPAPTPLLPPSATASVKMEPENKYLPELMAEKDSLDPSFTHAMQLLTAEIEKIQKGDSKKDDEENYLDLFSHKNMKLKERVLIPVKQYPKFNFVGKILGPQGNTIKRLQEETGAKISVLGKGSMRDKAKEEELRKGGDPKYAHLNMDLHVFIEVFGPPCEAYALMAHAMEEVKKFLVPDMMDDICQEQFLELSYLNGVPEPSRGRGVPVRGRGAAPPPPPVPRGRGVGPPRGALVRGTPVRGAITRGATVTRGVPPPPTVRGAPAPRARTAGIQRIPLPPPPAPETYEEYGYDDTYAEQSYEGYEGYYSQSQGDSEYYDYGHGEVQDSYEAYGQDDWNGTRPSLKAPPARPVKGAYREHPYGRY
Chain of UniProt O95819 (O95819 whole entry, looked up): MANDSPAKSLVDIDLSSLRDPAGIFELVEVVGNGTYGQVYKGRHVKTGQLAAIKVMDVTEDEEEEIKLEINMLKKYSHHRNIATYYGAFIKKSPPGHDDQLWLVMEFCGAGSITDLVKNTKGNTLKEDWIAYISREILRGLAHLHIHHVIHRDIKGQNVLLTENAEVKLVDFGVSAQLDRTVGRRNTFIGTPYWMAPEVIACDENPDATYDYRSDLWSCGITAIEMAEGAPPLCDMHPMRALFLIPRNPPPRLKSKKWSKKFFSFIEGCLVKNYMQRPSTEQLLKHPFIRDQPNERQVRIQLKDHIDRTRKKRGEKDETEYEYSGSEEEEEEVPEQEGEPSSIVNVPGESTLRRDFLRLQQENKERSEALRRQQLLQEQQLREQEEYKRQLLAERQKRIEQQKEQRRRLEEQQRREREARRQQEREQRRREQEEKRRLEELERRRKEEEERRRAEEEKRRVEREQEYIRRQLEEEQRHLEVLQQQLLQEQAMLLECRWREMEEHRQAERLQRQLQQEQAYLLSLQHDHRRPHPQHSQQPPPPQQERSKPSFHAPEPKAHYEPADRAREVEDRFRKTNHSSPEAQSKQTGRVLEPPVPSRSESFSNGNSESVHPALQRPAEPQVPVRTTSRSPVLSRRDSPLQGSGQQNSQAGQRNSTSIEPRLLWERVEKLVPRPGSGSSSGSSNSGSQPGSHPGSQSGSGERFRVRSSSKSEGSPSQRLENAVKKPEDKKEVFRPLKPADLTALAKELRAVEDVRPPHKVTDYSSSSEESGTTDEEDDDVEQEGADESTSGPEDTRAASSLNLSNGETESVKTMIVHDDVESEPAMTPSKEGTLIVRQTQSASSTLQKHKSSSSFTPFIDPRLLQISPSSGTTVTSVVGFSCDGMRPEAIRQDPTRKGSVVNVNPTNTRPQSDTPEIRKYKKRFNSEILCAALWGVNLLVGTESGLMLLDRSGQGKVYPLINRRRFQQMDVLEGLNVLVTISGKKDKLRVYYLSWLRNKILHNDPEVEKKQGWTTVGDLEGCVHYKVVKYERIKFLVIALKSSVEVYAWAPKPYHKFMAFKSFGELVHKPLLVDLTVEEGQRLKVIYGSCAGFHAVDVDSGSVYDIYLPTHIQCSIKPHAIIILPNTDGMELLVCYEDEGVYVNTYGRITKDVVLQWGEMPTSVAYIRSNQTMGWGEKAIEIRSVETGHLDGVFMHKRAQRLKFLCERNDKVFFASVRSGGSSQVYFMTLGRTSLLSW
Chain of UniProt O95373 (O95373 whole entry, looked up): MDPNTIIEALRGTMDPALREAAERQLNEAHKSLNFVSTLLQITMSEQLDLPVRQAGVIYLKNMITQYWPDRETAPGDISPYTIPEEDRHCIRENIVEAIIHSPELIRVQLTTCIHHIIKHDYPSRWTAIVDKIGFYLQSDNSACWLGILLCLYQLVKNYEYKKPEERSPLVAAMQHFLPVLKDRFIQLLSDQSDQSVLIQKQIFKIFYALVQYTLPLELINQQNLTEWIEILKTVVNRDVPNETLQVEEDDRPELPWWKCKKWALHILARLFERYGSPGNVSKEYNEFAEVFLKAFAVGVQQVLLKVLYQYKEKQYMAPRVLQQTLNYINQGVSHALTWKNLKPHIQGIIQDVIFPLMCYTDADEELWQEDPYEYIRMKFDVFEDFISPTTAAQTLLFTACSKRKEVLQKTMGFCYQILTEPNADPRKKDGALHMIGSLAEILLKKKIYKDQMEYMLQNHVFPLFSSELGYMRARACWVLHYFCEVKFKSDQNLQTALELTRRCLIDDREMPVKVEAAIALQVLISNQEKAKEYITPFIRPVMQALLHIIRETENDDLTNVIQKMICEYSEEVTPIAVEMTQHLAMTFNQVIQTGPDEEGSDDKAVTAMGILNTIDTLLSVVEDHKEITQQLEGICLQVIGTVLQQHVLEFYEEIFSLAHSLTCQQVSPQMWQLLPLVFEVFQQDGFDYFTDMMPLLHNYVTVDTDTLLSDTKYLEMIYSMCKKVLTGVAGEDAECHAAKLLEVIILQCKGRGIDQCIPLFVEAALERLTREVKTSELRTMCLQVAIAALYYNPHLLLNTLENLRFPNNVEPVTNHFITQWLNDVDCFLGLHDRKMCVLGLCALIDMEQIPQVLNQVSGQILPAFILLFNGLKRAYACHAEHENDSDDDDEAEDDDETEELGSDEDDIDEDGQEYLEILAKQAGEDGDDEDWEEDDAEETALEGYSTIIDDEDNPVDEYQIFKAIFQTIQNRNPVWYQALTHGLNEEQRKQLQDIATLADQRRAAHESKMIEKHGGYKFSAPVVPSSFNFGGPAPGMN

Target | log2 fold change [1] | log2 fold change [2] | log2 fold change [3] | log2 fold change [4] | log2 fold change [5] | log2 fold change [6] | log2 fold change [7] | log2 fold change [8] | log2 fold change [9] | log2 fold change [10]
LDLR (UniProt P01130) | -0.035 | 0.003 | -0.04 | 0.03 | -0.018 | 0.025 | 0.011 | -0.113 | 0.025 | 0.051
IPO7 (UniProt O95373) | -0.015 | 0.078 | 0.034 | -0.003 | 0.01 | 0.056 | 0.026 | -0.019 | -0.004 | -0.05
MICOS13 (UniProt Q5XKP0) | 0.008 | 0.018 | 0.053 | -0.007 | 0.001 | 0.039 | 0.051 | 0.052 | 0.007 | 0.023
LSR (UniProt Q86X29) | 0.022 | 0.022 | -0.08 | 0.002 | -0.019 | 0.019 | -0.105 | -0.114 | -0.038 | 0.073
KPNA4 (UniProt O00629) | 0.016 | 0.023 | 0.037 | 0.023 | 0.005 | 0.03 | 0.027 | -0.024 | 0.003 | 0.003
MFN2 (UniProt O95140) | 0.027 | 0.049 | 0.007 | -0.001 | 0.026 | 0.008 | 0.041 | -0.003 | -0.016 | -0.019
KHDRBS1 (UniProt Q07666) | -0.023 | 0.042 | -0.076 | 0.029 | -0.088 | 0.046 | 0.027 | 0.014 | -0.029 | -0.084
MAP4K4 isoform 3 (UniProt O95819) | -0.057 | 0.058 | -0.047 | 0.021 | 0 | 0.034 | -0.069 | -0.316 (active) | -0.031 | -0.012
ILF3 isoform 7 (UniProt Q12906) | -0.068 | -0.084 | -0.266 | -0.004 | -0.049 | 0.099 | -0.061 | -0.01 | 0.054 | -0.186
MAIP1 (UniProt Q8WWC4) | -0.02 | 0.006 | -0.012 | 0.002 | 0.02 | 0.042 | 0.066 | 0.037 | -0.024 | 0.012
MDC1 (UniProt Q14676) | 0.056 | -0.284 | -0.184 | 0.025 | 0 | 0.057 | 0.177 | -0.094 | -0.139 | 0.072
LRBA (UniProt P50851) | 0.007 | 0.024 | 0.068 | 0.002 | 0.031 | 0.051 | 0.011 | -0.002 | 0.012 | 0.015
LMBR1 isoform 3 (UniProt Q8WVP7) | 0.148 | -0.016 | -0.034 | 0.071 | -0.046 | 0.081 | -0.14 | -0.013 | 0.037 | 0.15
MIEN1 (UniProt Q9BRT3) | 0.023 | 0.048 | 0.046 | -0.02 | 0.033 | 0.099 | 0.035 | -0.065 | 0.024 | -0.076
ITPRIP (UniProt Q8IWB1) | 0.012 | -0.086 | 0.052 | 0.034 | -0.05 | 0.01 | -0.085 | -0.094 | -0.02 | 0.012
